In PubChem BioAssay (EPA / NIEHS):
Records with an inconclusive call do not appear. Activity calls are given as the source filed them. How the source made its calls: active means hit-call score of the fitted dose curve at least 0.9, where 1 is the maximum; inconclusive means response in the unintended direction; inactive means score below 0.9.

Legend:
[1] = target: human Fibroblast Growth Factor Receptor 1 (FGFR1), FGFR1 (gene 2260) (UniProt P11362); assay: NVS_ENZ_hFGFR1: NovaScreen (NVS) Enzymatic Assay for human Fibroblast Growth Factor Receptor 1 (FGFR1) (AID 2283159);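 on AC50: hits lower the signal so potencies describe inhibitors of the kinase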
Sequence of human Fibroblast Growth Factor Receptor 1 (FGFR1), FGFR1 (gene 2260) (P11362 whole entry, looked up): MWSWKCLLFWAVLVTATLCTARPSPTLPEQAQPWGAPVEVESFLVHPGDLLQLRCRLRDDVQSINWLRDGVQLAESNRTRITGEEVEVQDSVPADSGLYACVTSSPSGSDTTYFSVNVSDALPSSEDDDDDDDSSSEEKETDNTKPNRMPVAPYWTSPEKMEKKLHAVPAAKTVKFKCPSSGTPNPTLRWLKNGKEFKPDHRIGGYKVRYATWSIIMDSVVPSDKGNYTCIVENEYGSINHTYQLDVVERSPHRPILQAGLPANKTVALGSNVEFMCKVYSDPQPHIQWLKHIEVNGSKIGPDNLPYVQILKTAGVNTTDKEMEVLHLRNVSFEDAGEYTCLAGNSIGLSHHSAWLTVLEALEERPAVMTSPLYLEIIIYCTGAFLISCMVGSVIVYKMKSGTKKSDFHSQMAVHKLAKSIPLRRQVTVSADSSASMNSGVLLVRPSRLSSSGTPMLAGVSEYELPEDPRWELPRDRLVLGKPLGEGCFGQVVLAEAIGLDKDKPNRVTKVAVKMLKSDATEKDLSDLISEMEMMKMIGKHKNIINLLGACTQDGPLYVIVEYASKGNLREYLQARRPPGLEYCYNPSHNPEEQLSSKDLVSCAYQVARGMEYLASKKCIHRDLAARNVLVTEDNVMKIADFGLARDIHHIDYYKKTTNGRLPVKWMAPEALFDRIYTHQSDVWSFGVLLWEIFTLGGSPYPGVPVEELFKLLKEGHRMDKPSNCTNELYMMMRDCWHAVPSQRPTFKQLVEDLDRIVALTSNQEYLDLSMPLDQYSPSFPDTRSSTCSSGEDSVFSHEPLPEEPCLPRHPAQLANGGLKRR
In short: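 Cell-free recombinant kinase with fluorescent substrate, product separated by electrophoretic mobility shift; read 1 hour after dosing, loss of signal relative to DMSO. Initial screen in duplicate at 25 uM, actives followed in concentration series.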

[2] = target: human Dual Specificity Protein Phosphatase 3 (DUSP3), DUSP3 (gene 1845) (UniProt P51452); assay: NVS_ENZ_hDUSP3: NovaScreen (NVS) Enzymatic Assay for human Dual Specificity Protein Phosphatase 3 (DUSP3) (AID 2283152);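 further: phosphatase activity of recombinant human DUSP3 on a fluorogenic substrate without cells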
Sequence of human Dual Specificity Protein Phosphatase 3 (DUSP3), DUSP3 (gene 1845) (P51452 whole entry, looked up): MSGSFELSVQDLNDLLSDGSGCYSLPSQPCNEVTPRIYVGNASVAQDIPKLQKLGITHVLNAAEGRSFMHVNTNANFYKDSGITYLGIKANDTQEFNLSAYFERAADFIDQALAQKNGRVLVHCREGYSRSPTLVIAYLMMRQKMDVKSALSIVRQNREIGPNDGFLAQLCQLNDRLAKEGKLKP
In short: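 Cell-free assay with recombinant human DUSP3 and fluorogenic substrate, read by fluorescence intensity. Primary screen ran duplicate at 25 uM; actives followed up in concentration series; loss of signal versus DMSO scored.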

[3] = target: human Matrix Metalloproteinase-1 (MMP1), MMP1 (gene 4312) (UniProt P03956); assay: NVS_ENZ_hMMP1: NovaScreen (NVS) Enzymatic Assay for human Matrix Metalloproteinase-1 (MMP1) (AID 2283181)
Sequence of human Matrix Metalloproteinase-1 (MMP1), MMP1 (gene 4312) (P03956 whole entry, looked up): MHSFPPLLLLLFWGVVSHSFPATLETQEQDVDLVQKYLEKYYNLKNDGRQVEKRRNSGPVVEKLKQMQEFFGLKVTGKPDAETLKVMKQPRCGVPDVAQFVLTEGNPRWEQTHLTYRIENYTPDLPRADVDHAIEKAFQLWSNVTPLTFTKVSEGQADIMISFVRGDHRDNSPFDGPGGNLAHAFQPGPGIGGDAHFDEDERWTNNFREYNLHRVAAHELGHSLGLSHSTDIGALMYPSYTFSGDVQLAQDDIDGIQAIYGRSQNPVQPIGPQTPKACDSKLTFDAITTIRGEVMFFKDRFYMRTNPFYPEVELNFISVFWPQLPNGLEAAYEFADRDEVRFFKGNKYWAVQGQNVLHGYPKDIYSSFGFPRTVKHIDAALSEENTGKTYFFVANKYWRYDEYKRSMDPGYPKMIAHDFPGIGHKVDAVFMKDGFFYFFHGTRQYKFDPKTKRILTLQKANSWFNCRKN
In short: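 Human MMP1 enzyme activity measured by fluorescence 1 h after dosing, cell-free, with a specific substrate. Screened in duplicate at 25 uM; hits (e.g. 30% inhibition) run in concentration-response up to 50 uM; loss of signal versus DMSO.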

[4] = target: human Esterase Plasma (ES), BCHE (gene 590) (UniProt P06276); assay: NVS_ENZ_hES: NovaScreen (NVS) Enzymatic Assay for human Esterase Plasma (ES) (AID 2283157)
Sequence of human Esterase Plasma (ES), BCHE (gene 590) (P06276 whole entry, looked up): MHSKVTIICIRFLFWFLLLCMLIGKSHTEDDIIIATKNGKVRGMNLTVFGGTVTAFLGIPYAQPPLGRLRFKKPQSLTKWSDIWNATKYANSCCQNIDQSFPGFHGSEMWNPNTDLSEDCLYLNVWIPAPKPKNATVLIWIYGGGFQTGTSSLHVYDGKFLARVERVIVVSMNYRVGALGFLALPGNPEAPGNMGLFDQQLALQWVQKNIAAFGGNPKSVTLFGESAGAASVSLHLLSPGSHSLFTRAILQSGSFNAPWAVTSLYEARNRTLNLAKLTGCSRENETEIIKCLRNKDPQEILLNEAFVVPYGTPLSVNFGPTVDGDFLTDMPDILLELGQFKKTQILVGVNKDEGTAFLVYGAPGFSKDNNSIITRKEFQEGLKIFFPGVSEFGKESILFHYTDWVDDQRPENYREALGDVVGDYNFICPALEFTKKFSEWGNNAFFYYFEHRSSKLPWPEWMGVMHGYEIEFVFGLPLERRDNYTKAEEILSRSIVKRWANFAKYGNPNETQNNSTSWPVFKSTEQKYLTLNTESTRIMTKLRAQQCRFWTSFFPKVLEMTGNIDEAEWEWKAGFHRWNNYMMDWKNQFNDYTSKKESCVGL
In short: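 Chemicals were added to plasma-extracted human enzyme in a cell-free format, and activity was read colorimetrically after 0.25 hour. Activity loss was referenced to DMSO; concentration-response top dose was 50 uM.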

[5] = target: human Ephrin type-B Receptor 2 (EphB2), EPHB2 (gene 2048) (UniProt P29323); assay: NVS_ENZ_hEphB2: NovaScreen (NVS) Enzymatic Assay for human Ephrin type-B Receptor 2 (EphB2) (AID 2283156)
In short: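 Recombinant kinase with fluorescent substrate, product separated by electrophoretic mobility shift, read 1 h after dosing. Duplicate 25 uM screen, then singleton concentration-response to 50 uM max; loss of signal versus DMSO.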

[6] = target: human FYN Proto-Oncogene, Src family Tyrosine Kinase (Fyn), FYN (gene 2534) (UniProt P06241); assay: NVS_ENZ_hFyn: NovaScreen (NVS) Enzymatic Assay for human FYN Proto-Oncogene, Src family Tyrosine Kinase (Fyn) (AID 2283161)
In short: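 Recombinant enzyme with fluorescent substrate, product separated by electrophoretic mobility shift; read 1 h after dosing. Duplicate 25 uM single-point screen, actives retested in concentration series; loss of signal vs DMSO.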

[7] = target: human Ephrin type-A Receptor 1 (EphA1), EPHA1 (gene 2041) (UniProt P21709); assay: NVS_ENZ_hEphA1: NovaScreen (NVS) Enzymatic Assay for human Ephrin type-A Receptor 1 (EphA1) (AID 2283158);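 further: activity is signal loss versus DMSO meaning EphA1 kinase inhibition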
Sequence of human Ephrin type-A Receptor 1 (EphA1), EPHA1 (gene 2041) (P21709 whole entry, looked up): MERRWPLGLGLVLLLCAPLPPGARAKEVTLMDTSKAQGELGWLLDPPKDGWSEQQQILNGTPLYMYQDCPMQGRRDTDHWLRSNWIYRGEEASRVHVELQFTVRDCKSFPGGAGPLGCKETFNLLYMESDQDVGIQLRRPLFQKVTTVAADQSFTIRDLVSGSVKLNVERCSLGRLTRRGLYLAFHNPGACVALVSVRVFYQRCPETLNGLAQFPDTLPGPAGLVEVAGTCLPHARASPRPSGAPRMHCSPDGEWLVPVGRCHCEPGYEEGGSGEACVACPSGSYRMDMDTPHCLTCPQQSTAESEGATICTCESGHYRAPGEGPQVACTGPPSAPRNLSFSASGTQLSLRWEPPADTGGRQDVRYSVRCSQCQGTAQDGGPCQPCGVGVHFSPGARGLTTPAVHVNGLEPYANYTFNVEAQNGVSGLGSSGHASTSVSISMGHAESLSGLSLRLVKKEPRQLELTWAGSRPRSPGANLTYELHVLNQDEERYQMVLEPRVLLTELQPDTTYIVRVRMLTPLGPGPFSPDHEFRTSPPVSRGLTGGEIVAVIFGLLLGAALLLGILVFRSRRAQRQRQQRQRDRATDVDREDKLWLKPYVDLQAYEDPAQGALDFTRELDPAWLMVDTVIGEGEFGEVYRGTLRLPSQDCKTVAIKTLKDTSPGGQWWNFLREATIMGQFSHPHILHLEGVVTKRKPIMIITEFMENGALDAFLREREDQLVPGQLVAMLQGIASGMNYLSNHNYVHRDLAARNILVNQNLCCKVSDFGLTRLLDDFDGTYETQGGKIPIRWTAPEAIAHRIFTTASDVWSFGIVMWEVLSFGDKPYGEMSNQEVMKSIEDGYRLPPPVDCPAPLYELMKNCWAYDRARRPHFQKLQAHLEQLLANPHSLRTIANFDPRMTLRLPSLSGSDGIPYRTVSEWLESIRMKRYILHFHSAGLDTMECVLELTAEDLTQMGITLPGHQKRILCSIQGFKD
In short: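 Recombinant kinase, fluorescent substrate, mobility-shift separation, fluorescence read at 1 h. Single-point duplicates at 25 uM; hits (e.g., ≥30% inhibition) run singleton concentration-response, max 50 uM. DMSO = negative control/baseline.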

[8] = target: Glycogen synthase kinase-3 beta (Homo sapiens) (UniProt P49841); assay: NVS_ENZ_hGSK3b: NovaScreen (NVS) Enzymatic Assay for human Glycogen Synthase Kinase-3 beta (GSK3b) (AID 2283165)
Sequence of Glycogen synthase kinase-3 beta (Homo sapiens) (P49841 whole entry, looked up): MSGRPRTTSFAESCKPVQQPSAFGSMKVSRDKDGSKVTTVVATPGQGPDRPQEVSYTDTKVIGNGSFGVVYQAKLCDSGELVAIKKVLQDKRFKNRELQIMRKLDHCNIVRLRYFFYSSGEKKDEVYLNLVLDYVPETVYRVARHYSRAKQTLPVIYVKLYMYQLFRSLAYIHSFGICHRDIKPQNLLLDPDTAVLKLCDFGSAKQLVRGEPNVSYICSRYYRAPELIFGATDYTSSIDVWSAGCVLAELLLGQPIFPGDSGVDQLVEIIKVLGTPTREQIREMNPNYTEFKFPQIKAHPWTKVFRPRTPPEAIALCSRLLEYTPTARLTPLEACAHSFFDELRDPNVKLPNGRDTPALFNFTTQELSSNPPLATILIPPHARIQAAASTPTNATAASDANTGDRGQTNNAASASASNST
In short: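 Recombinant enzyme with specific fluorescent substrate, 1 h, product separated by electrophoretic mobility shift. Primary duplicate screen at 25 uM; actives (e.g. 30% inhibition) followed in singleton concentration-response to 50 uM. Signal loss fitted versus DMSO.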

[9] = target: human Ephrin type-B Receptor 1 (EphB1), EPHB1 (gene 2047) (UniProt P54762); assay: NVS_ENZ_hEphB1: NovaScreen (NVS) Enzymatic Assay for human Ephrin type-B Receptor 1 (EphB1) (AID 2283154)
In short: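 Cell-free kinase assay with recombinant enzyme, fluorescent substrate and electrophoretic mobility-shift separation of substrate and product; read 1 h after dosing. Single-concentration duplicate screen at 25 uM; loss of signal versus DMSO baseline.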

[10] = target: human Elastase, ELANE (gene 1991) (UniProt P08246); assay: NVS_ENZ_hElastase: NovaScreen (NVS) Enzymatic Assay for human Elastase (AID 2283153)
Sequence of human Elastase, ELANE (gene 1991) (P08246 whole entry, looked up): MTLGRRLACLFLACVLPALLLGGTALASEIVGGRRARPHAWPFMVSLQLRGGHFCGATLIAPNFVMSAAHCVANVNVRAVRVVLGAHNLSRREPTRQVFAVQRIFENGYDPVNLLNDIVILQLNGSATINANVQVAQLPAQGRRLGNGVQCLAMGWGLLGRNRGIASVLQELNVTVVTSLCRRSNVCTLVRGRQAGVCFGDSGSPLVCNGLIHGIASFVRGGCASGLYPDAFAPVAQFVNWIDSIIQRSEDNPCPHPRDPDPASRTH
In short: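 Cell-free elastase from human neutrophils, 1.5 h after dosing, activity read by absorbance. Primary screen in duplicate at 25 uM; hits (e.g., 30% inhibition) rerun in singleton concentration-response up to 50 uM, fitted versus DMSO.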

[11] = target: Histone deacetylase 3 (Homo sapiens) (UniProt O15379); assay: NVS_ENZ_hHDAC3: NovaScreen (NVS) Enzymatic Assay for human Histone Deacetylase 3 (HDAC3) (AID 2283163)
Sequence of Histone deacetylase 3 (Homo sapiens) (O15379 whole entry, looked up): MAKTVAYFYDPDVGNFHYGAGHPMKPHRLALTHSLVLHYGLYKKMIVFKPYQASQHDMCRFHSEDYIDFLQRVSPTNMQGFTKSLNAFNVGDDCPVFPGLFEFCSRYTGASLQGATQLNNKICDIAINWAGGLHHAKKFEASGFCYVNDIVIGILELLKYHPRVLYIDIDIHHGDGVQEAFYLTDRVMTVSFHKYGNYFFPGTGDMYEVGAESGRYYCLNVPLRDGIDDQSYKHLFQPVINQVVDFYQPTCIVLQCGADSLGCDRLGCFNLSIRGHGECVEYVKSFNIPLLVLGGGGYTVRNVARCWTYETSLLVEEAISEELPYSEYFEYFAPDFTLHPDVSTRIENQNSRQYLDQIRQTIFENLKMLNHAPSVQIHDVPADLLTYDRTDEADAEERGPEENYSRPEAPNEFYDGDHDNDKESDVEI
In short: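 Recombinant human HDAC3 with fluorescent substrate, 1 h after dosing; product separated from substrate by electrophoretic mobility shift and read by fluorescence. Primary screen at 25 uM in duplicate; actives (e.g. ≥30% inhibition) retested in concentration-response up to 50 uM.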

[12] = target: Protein deacetylase HDAC6 (Homo sapiens) (UniProt Q9UBN7); assay: NVS_ENZ_hHDAC6: NovaScreen (NVS) Enzymatic Assay for human Histone Deacetylase 6 (HDAC6) (AID 2283164)
In short: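 Recombinant human HDAC6 with fluorescent substrate, 1 h; product separated from substrate by electrophoretic mobility shift. Primary screen in duplicate at 25 uM; actives retested singly in concentration-response up to 50 uM, fitted relative to DMSO.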

[13] = target: human c-Jun N-terminal Kinases (JNK2), MAPK9 (gene 5601) (UniProt P45984); assay: NVS_ENZ_hJNK2: NovaScreen (NVS) Enzymatic Assay for human c-Jun N-terminal Kinases (JNK2) (AID 2283171)
In short: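 Cell-free recombinant human JNK2 activity assay; fluorescent substrate and product separated by electrophoretic mobility shift, read 1 h after dosing. Primary duplicate screen at 25 uM; actives run in concentration-response up to 50 uM, relative to DMSO.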

[14] = target: Mitogen-activated protein kinase 3 (Homo sapiens) (UniProt P27361); assay: NVS_ENZ_hMAPK3: NovaScreen (NVS) Enzymatic Assay for human Mitogen-Activated Protein Kinase 3 (MAPK 3) (AID 2283177)
Sequence of Mitogen-activated protein kinase 3 (Homo sapiens) (P27361 whole entry, looked up): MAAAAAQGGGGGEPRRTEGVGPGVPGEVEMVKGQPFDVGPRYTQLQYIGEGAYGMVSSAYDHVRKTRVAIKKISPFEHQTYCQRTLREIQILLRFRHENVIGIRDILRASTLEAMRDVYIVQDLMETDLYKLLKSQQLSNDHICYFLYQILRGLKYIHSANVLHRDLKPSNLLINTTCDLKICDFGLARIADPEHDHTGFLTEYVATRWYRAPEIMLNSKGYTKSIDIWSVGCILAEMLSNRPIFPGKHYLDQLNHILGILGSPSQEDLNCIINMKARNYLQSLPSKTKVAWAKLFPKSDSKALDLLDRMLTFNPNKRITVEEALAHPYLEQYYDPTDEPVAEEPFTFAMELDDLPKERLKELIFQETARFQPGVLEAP
In short: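 Cell-free enzymatic assay with recombinant protein and specific substrate; fluorescence and electrophoretic mobility shift read-out 1 h after dosing. Primary screen duplicate at 25 uM; actives then run in concentration-response up to 50 uM, loss of signal versus DMSO.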

[15] = target: human MAP Kinase-Activated Protein Kinase 2 (MAPKAPK2), MAPKAPK2 (gene 9261) (UniProt P49137); assay: NVS_ENZ_hMAPKAPK2: NovaScreen (NVS) Enzymatic Assay for human MAP Kinase-Activated Protein Kinase 2 (MAPKAPK2) (AID 2283178)
Sequence of human MAP Kinase-Activated Protein Kinase 2 (MAPKAPK2), MAPKAPK2 (gene 9261) (P49137 whole entry, looked up): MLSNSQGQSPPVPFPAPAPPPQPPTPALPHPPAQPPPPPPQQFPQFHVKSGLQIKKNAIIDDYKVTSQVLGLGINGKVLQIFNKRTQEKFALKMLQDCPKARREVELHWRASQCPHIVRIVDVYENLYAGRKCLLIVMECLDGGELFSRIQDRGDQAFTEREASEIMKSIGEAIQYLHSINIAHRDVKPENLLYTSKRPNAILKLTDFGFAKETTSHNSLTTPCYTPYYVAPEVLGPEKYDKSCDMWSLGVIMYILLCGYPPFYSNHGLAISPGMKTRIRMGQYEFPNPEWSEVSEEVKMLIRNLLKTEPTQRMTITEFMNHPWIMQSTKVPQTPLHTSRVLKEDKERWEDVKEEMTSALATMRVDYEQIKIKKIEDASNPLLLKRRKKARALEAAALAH
In short: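 Cell-free recombinant human MAPKAPK2 activity measured by fluorescence with electrophoretic mobility shift separation of substrate and product, 1 hr after dosing. Loss of signal versus DMSO; primary screen at 25 uM, concentration-response up to 50 uM.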

[16] = target: human MET Proto-Oncogene, Receptor Tyrosine Kinase (MET), MET (gene 4233) (UniProt P08581); assay: NVS_ENZ_hMet: NovaScreen (NVS) Enzymatic Assay for human MET Proto-Oncogene, Receptor Tyrosine Kinase (MET) (AID 2283180)
In short: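 Cell-free MET kinase assay using recombinant protein and fluorescent substrate, with mobility-shift separation; read 1 h after dosing. Primary duplicate at 25 uM; actives in singleton concentration-response to 50 uM maximum. Signal loss versus DMSO.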

Compound: CCC(C)c1cc([N+](=O)[O-])cc([N+](=O)[O-])c1O (stereo not given)
- outcome [1]: inactive

Compound: O=C(O)C(F)(F)C(F)(F)C(F)(F)C(F)(F)C(F)(F)C(F)(F)C(F)(F)C(F)(F)C(F)(F)F
- AC50 [2]: 13 µM (active)
- outcome [3]: inactive

Compound: O=C(N[C@H]1CN2CCC1CC2)c1cc2ccoc2cn1
- outcome [4]: inactive
- outcome [1]: inactive

Compound: CCCCCCOC(=O)c1ccccc1C(=O)OCCCCCC
- outcome [1]: inactive

Compound: Oc1ccc(C(c2ccc(O)cc2)(C(F)(F)F)C(F)(F)F)cc1
- outcome [5]: inactive
- outcome [6]: inactive
- AC50 [3]: 5.26 µM (active)

Compound: CCCCCCCCCc1ccc(O)cc1
- AC50 [2]: 13.2 µM (active)
- outcome [7]: inactive

Compound: CCCN(CCC)N=O
- outcome [4]: inactive
- outcome [8]: inactive

Compound: CN(C)c1nc(=O)n(C2CCCCC2)c(=O)n1C
- outcome [9]: inactive

Compound: NS(=O)(=O)C(F)(F)C(F)(F)C(F)(F)C(F)(F)C(F)(F)C(F)(F)C(F)(F)C(F)(F)F
- outcome [10]: inactive

Compound: CC1=C2C[C@H]3[C@@H](CC=C4C[C@@H](O)CC[C@@]43C)[C@@H]2CC[C@]12O[C@@H]1C[C@H](C)CN[C@H]1[C@H]2C
- AC50 [4]: 12.5 µM (active)
- outcome [7]: inactive
- AC50 [1]: 21.1 µM (active)
- outcome [6]: inactive
- outcome [11]: inactive
- outcome [12]: inactive
- outcome [8]: inactive
- outcome [13]: inactive
- outcome [14]: inactive
- outcome [15]: inactive
- outcome [16]: inactive

Compound: CC(c1ccc(O)cc1)(c1ccc(O)cc1)c1ccc(O)cc1
- AC50 [1]: 25 µM (active)

Compound: Cc1ccccc1CO[C@@H]1C[C@@]2(C(C)C)CC[C@]1(C)O2
- outcome [9]: inactive
- AC50 [4]: 9.07 µM (active)
- outcome [1]: inactive

Compound: ClC1=C(Cl)[C@]2(Cl)[C@@H]3[C@@H]4C[C@@H]([C@H]5O[C@@H]45)[C@@H]3[C@@]1(Cl)C2(Cl)Cl
- AC50 [2]: 46.6 µM (active)
- AC50 [10]: 37.5 µM (active)

Compound: CCCCCCCCOC(=O)c1ccccc1C(=O)OCCCCCCCC
- outcome [2]: inactive

Compound: ClC(Cl)=C(c1ccc(Cl)cc1)c1ccc(Cl)cc1
- outcome [1]: inactive

Compound: c1cc2ccc3cccc4ccc(c1)c2c34
- outcome [1]: inactive
- outcome [11]: inactive
- outcome [12]: inactive

Compound: Cc1cccc([N+](=O)[O-])c1
- outcome [7]: inactive
- outcome [1]: inactive
- outcome [14]: inactive

Compound: CCCCCCCCCC[N+](C)(C)CCCCCCCCCC
- AC50 [2]: 26.3 µM (active)
- AC50 [4]: 25 µM (active)
- AC50 [7]: 19.7 µM (active)
- outcome [3]: inactive

Compound: O=S(=O)(O)C(F)(F)C(F)(F)C(F)(F)C(F)(F)F
- outcome [1]: inactive
